Test [1] deals with Tyrosine-protein kinase SYK (Homo sapiens) (UniProt P43405). The following applies: at 10 µM.
Test [2] has as its target T1, Mitogen-activated protein kinase kinase kinase 7 (Homo sapiens) (UniProt O43318).
T1 sequence (whole entry): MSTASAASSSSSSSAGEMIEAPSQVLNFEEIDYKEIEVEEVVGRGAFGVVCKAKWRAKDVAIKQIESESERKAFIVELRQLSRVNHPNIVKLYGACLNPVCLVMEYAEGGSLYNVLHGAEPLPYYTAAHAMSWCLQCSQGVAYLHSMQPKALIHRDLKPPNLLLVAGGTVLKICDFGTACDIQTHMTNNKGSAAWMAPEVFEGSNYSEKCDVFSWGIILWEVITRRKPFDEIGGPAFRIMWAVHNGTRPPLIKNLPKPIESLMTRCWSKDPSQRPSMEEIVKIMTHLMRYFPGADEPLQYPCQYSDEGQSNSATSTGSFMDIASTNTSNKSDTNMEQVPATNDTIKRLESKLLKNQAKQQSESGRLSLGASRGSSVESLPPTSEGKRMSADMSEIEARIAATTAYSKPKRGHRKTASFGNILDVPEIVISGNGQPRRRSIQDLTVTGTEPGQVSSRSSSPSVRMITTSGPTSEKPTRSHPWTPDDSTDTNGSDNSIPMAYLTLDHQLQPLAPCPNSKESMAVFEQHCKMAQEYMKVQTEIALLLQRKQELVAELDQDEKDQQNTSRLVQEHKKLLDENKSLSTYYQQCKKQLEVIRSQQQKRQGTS
The following applies: at 1 µM.

Test [3] has as its target T1, Mitogen-activated protein kinase kinase kinase 7 (Homo sapiens). The following applies: at 10 µM.
Test [4] addresses T2, Serine/threonine-protein kinase TAO1 (Homo sapiens) (UniProt Q7L7X3).
T2 sequence (whole entry): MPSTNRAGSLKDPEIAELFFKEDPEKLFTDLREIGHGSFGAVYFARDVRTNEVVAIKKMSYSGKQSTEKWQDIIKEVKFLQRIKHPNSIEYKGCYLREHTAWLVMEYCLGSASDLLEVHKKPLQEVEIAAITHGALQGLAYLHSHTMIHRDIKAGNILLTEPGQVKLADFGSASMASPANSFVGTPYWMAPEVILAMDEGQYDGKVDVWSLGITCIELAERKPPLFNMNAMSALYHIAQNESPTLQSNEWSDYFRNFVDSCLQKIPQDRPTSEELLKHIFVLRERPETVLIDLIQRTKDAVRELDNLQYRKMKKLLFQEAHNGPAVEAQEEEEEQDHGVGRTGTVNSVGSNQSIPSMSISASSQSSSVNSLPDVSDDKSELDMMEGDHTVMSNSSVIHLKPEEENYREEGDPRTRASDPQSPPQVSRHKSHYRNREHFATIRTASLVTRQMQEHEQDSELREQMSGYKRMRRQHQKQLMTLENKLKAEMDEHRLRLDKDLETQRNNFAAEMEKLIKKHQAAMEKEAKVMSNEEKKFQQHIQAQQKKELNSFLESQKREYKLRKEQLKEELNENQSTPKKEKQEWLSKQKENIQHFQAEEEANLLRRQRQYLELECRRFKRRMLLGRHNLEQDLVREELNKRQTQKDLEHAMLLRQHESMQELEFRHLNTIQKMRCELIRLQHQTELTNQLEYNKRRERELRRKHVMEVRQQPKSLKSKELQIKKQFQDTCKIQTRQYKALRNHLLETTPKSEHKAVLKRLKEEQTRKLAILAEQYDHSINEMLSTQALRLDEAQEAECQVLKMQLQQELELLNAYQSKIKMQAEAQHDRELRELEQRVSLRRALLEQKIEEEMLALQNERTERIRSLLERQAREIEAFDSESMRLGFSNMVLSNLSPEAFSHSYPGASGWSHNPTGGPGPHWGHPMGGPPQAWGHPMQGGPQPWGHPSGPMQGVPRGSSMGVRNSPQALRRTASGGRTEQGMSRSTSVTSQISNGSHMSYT
Conditions: at 1 µM.

Test [5] concerns the target T2, Serine/threonine-protein kinase TAO1 (Homo sapiens). Conditions: at 10 µM.
For test [6], the target named is T3, Serine/threonine-protein kinase TAO2 (Homo sapiens) (UniProt Q9UL54).
T3 sequence (whole entry): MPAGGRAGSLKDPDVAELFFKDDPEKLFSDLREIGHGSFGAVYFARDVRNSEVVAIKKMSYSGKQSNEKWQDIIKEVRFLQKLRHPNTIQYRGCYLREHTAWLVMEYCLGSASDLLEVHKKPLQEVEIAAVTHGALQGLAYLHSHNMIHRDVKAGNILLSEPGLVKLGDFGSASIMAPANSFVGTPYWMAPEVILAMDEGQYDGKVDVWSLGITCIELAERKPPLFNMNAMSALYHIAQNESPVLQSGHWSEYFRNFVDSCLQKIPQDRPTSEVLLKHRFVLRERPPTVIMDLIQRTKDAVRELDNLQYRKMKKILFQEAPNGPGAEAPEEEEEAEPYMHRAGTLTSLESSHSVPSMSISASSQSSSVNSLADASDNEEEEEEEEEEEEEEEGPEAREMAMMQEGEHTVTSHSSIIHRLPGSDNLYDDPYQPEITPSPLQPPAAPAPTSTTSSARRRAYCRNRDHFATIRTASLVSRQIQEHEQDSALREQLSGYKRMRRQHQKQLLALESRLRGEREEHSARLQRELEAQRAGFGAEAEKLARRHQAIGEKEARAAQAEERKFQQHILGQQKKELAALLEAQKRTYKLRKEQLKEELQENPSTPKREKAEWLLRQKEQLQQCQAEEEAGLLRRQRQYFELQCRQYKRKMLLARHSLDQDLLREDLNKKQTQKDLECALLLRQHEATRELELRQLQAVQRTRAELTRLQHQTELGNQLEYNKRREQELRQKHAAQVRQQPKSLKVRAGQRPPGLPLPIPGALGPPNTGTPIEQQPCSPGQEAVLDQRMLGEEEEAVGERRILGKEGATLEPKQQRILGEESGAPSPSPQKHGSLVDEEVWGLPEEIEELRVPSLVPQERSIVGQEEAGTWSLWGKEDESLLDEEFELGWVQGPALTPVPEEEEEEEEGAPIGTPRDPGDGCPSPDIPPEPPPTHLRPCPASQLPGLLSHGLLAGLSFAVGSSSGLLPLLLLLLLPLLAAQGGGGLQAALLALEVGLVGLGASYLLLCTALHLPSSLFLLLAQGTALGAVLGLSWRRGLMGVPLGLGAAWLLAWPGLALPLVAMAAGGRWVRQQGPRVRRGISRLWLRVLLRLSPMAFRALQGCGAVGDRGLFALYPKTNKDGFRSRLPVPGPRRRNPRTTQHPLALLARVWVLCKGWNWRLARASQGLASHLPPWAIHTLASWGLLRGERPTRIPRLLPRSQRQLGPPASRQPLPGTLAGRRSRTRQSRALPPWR
The following applies: at 1 µM.

Test [7] deals with T3, Serine/threonine-protein kinase TAO2 (Homo sapiens). The following applies: at 10 µM.
Test [8] addresses T4, Serine/threonine-protein kinase TAO3 (Homo sapiens) (UniProt Q9H2K8).
T4 sequence (whole entry): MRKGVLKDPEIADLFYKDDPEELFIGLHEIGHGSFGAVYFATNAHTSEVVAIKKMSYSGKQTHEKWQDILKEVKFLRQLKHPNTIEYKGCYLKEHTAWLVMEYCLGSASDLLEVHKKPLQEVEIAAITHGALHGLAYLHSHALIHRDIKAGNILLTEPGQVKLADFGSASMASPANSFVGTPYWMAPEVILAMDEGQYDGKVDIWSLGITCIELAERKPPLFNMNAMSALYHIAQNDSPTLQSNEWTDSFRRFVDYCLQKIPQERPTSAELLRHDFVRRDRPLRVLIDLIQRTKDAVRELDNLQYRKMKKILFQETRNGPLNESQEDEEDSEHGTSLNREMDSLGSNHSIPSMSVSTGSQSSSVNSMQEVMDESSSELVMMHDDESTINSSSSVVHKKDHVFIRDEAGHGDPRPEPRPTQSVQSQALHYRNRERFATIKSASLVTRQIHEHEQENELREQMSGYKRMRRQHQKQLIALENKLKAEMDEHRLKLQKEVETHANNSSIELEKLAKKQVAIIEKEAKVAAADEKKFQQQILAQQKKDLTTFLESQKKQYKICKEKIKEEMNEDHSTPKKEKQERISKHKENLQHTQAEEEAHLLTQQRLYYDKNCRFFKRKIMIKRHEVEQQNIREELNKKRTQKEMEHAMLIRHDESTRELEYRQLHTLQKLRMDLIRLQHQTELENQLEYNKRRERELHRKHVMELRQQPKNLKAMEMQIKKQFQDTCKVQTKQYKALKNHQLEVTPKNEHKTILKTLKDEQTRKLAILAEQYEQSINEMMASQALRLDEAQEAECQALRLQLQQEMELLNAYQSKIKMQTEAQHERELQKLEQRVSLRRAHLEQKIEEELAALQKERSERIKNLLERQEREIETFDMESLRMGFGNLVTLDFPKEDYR
The following applies: at 1 µM.

The target of test [9] is T4, Serine/threonine-protein kinase TAO3 (Homo sapiens). Conditions: at 10 µM.
Test [10] has as its target T5, Serine/threonine-protein kinase TBK1 (Homo sapiens) (UniProt Q9UHD2).
T5 sequence (whole entry): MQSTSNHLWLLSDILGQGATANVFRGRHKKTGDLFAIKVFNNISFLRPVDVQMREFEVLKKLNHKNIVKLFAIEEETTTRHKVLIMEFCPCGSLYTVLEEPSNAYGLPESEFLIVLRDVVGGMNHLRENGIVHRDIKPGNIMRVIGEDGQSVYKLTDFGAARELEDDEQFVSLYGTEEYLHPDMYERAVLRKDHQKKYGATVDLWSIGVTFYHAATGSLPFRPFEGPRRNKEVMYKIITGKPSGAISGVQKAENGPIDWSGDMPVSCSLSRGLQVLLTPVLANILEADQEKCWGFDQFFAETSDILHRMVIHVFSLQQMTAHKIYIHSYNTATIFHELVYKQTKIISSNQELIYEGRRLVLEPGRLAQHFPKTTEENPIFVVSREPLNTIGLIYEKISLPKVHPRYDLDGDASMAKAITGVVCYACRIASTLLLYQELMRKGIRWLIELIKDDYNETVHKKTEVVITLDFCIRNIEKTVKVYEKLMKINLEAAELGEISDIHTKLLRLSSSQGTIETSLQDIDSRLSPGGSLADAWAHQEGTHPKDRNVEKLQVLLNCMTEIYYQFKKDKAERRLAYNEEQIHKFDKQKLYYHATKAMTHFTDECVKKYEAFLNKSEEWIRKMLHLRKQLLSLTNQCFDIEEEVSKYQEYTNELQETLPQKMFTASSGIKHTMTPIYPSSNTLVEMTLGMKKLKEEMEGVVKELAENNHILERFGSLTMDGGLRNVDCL
Conditions: at 1 µM.

`Cc1nc2cc3nc(-c4cccs4)cnc3cc2n1C`: the residual activity in [1] is 93%; in test [2], 96%; in [3] it was 100%; in test [4] it was 111%; in test [5], 100%; in test [6], 113%. Moreover, the residual activity in test [7] is 98%; in test [8], 98%; in test [9], 95%; in test [10] it was 105%.

(Values after ChEMBL document CHEMBL2218924, “A broad activity screen in support of a chemogenomic map for kinase signalling research and drug discovery” (Biochem J, 2013).)
